The campaign covered roughly 310,000 compounds. About 17,000 (5.5%) were called active. Another 11% or so got no clear call; they are omitted. This is one part of a sample in which actives are shown more often than they occur. The rule behind the calls is not given here.
biological target: T1, Nuclear receptor ROR-gamma (Mus musculus) (UniProt P51450); test: qHTS for inhibitors of ROR gamma transcriptional activity.; assay type: functional
T1 sequence (whole entry): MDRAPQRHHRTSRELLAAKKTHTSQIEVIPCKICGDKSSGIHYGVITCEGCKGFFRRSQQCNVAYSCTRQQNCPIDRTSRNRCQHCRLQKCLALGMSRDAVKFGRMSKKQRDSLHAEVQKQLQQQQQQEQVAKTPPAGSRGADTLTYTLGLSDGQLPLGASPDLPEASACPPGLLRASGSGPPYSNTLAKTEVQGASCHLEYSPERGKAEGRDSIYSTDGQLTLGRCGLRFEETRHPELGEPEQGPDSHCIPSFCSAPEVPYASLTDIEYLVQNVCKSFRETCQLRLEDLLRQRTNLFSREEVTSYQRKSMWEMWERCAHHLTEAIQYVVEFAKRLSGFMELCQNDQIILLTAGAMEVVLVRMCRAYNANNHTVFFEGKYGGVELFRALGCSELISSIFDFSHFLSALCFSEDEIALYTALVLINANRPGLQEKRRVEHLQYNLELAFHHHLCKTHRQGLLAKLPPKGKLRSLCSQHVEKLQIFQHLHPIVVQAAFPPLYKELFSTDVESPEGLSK

Row | SMILES | Potency
1 | COC[C@@H]([C@H](O)[C@H](O)C(=O)NCC[C@H](C)c1nc(/C=C/C[C@@H]2O[C@]3(C[C@@H](O)[C@@H]2C)O[C@H]([C@H](C[C@H](O)[C@H](C)[C@H](O)[C@H](C)/C=C(C)/C(C)=C/C=C/C(C)=C\C#N)OC)[C@H](OP(=O)(O)O)C3(C)C)co1)N(C)C | 0.0014 µM (active)
2 | Cl[Te]1(Cl)OCCO1 | 15.8 µM (active)
